About 8,800 targets were measured; listed, in parts, are those with a hit and a random draw of the rest. About 0.5% of all pairs of compound and target were hits. Values without a mark were called inactive.
Key:
Assay in all cases: log2 fold change, soluble protein after heating vs DMSO (PISA); higher = thermal stabilisation; K562 lysate, 10 uM; active = over 0.2 and 3.5 SD of the protein, either way, in both replicates (recomputed)
erlotinib = compound: C#Cc1cccc(Nc2ncnc3cc(OCCOC)c(OCCOC)cc23)c1 [erlotinib]
Procedure, shortened: (§1)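 Values give the log-two fold change in thermal stability against solvent controls, from duplicates. Crude K562 extract at 1 mg/mL protein, made by dounce homogenisation in PBS pH 7.4 with 1 mM MgCl2, was treated with 10 μM compound for 30 min. After 3 min heating across 48°C-58°C, aliquots were pooled, adjusted to 0.5% NP-40 at 4°C and centrifuged at 21,000xg for 90 min. The supernatant was measured by TMTpro 16plex LC-MS/MS with channel sums equalised.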

[1] = compound: C/C(=N\NC(=O)C1=CC(=CC=C1)S(=O)(=O)N2CCOCC2)/C3=C(C=CC(=C3)Cl)O
Procedure, shortened: as §1

[2] = compound: C1=CC(=CC=C1C2=NC3=C(N2)C=C(C=C3)C(=O)N)OC4=CC=C(C=C4)Cl
Procedure, shortened: as §1

[3] = compound: C1=CC2=C(C=CC(=C2)/C=C\3/C(=O)NC(=NCC4=CC=CS4)S3)N=C1
Procedure, shortened: as §1

[4] = compound: C1=CC2=NC=CN=C2C=C1/C=C/3\C(=O)NC(=O)S3
Procedure, shortened: as §1

[5] = compound: C1=CC=C(C=C1)C2=NC(=C(N2)C3=CC=NC=C3)C4=CC(=C(C=C4)Cl)O
Procedure, shortened: as §1

[6] = compound: C1=CC=C2C(=C1)C3=NNC4=CC=CC(=C43)C2=O
Procedure, shortened: as §1

[7] = compound: C1CCN(C1)C(=O)NC2=CC=CC(=C2)NC3=NC=C(C(=N3)NCCC4=CN=CN4)Br
Procedure, shortened: as §1

[8] = compound: C1CN(CCC1(CC2=CC=C(C=C2)Cl)N)C3=NC=NC4=C3C=CN4
Procedure, shortened: as §1

IRAK-1-4 Inhibitor I = compound: C1COCCN1CCN2C3=CC=CC=C3N=C2NC(=O)C4=CC(=CC=C4)[N+](=O)[O-] [IRAK-1-4 Inhibitor I]
Procedure, shortened: as §1

ibrutinib = compound: C=CC(=O)N1CCC[C@@H](n2nc(-c3ccc(Oc4ccccc4)cc3)c3c(N)ncnc32)C1 [ibrutinib]
Procedure, shortened: as §1

[9] = compound: CC(=O)c1cnc2ccc(-c3cc(Cl)c(O)c(Cl)c3)nc2c1N[C@H]1CC[C@H](CN(C)C)CC1
Procedure, shortened: as §1

ralimetinib = compound: CC(C)(C)Cn1c(N)nc2ccc(-c3[nH]c(C(C)(C)C)nc3-c3ccc(F)cc3)nc21 [ralimetinib]
Procedure, shortened: as §1

[10] = compound: CC(C)(O)CC(=O)NCCn1ccc2ncnc(Nc3ccc(Oc4cccc(C(F)(F)F)c4)c(Cl)c3)c21
Procedure, shortened: as §1

[11] = compound: CC(C)C1=C2N=C(C=C(N2N=C1)NCC3=CC=CC=C3)NCCCCCCN
Procedure, shortened: as §1

[12] = compound: CC1=C(C(CC(=O)N1)C2=CC=C(C=C2)C(F)(F)F)C(=O)NC3=C(C=C4C(=C3)C=NN4)F
Procedure, shortened: as §1

[13] = compound: CC1=C(C2=C(C=C1)C(=O)C3=CC=CC=C3N2CCCN)C
Procedure, shortened: as §1

[14] = compound: CC1=C(C=C(C=C1)NC(=O)C2=CC(=CC=C2)C(C)(C)C#N)NC3=CC4=C(C=C3)N=CN(C4=O)C
Procedure, shortened: as §1

[15] = compound: CC1=C(C=C(C=C1)NC(=O)C2=CC(=CC=C2)N(C)C)NC(=O)C3=CC=C(C=C3)O
Procedure, shortened: as §1

[16] = compound: CC1=CC=C(C=C1)SC2=C3C=C(SC3=CN=C2)C(=O)N
Procedure, shortened: as §1

Sequence of UniProt Q13111 (Q13111 whole entry, looked up): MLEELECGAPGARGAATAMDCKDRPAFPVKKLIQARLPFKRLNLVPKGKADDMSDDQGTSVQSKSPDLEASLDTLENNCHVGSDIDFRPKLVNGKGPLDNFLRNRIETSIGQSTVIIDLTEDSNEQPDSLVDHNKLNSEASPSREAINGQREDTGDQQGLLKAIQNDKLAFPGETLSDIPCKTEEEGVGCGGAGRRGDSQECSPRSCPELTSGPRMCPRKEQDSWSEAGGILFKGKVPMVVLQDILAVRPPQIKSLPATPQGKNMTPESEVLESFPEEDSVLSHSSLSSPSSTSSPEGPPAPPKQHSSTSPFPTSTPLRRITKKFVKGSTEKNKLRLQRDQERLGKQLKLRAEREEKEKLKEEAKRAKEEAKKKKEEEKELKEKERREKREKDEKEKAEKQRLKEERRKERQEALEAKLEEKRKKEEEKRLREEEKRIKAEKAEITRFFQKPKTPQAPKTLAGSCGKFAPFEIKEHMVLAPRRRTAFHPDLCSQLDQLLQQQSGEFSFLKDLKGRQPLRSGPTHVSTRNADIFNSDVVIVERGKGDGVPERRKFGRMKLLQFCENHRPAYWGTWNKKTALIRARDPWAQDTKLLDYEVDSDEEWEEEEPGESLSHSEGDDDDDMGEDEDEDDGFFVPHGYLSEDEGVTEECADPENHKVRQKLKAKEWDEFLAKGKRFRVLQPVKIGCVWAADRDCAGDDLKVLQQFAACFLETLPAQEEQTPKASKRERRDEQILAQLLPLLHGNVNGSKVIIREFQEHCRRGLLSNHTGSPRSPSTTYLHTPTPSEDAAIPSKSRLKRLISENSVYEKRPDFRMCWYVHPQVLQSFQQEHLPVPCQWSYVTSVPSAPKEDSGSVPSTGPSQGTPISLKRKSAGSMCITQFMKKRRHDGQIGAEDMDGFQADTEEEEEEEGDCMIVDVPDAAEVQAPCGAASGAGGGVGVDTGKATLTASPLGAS
Sequence of UniProt Q00536 (Q00536 whole entry, looked up): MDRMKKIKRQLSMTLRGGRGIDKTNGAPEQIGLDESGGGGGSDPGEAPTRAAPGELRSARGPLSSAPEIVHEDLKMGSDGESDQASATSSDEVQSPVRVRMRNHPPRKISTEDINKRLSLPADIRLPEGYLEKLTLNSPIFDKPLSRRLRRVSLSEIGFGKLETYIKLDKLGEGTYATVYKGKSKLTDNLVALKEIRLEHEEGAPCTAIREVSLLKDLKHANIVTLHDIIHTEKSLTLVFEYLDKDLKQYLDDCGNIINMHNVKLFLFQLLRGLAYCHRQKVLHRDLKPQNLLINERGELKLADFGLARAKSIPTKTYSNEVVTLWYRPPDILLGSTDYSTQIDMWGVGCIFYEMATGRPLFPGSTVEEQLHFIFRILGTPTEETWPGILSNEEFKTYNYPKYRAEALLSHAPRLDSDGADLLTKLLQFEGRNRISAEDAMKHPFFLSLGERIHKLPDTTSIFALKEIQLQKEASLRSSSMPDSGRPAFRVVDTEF
Sequence of UniProt O95319 (O95319 whole entry, looked up): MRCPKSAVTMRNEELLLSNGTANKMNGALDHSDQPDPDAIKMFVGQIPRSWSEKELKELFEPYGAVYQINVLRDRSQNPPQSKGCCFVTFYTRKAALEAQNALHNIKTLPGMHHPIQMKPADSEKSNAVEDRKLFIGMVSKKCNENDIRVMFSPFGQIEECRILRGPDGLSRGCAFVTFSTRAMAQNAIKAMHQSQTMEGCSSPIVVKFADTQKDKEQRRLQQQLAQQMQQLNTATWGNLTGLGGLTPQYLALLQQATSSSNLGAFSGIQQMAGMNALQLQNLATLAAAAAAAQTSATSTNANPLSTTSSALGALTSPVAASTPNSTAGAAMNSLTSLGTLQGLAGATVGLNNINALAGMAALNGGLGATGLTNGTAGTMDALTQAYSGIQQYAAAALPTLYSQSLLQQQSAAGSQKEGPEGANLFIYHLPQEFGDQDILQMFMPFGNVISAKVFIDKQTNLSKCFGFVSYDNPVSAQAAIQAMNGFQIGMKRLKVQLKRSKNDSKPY
Sequence of UniProt O95352 (O95352 whole entry, looked up): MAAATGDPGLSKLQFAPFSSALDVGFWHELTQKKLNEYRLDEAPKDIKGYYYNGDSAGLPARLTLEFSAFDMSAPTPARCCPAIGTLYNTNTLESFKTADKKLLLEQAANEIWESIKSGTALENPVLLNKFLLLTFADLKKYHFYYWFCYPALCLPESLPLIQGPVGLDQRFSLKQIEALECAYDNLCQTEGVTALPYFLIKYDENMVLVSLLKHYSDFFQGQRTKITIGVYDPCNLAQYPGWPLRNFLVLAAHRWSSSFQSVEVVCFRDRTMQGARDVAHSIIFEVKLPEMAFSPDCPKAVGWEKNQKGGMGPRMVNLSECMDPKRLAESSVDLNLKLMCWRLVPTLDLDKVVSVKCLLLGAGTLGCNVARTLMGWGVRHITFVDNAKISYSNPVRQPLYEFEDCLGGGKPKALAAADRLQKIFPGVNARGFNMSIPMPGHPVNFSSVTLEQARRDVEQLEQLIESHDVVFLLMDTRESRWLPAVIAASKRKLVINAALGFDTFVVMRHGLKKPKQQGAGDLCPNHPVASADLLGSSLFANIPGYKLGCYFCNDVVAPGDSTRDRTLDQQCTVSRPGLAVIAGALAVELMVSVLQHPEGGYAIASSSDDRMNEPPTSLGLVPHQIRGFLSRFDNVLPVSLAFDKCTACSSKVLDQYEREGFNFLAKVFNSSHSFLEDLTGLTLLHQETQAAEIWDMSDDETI
Sequence of UniProt Q8NBU5 (Q8NBU5 whole entry, looked up): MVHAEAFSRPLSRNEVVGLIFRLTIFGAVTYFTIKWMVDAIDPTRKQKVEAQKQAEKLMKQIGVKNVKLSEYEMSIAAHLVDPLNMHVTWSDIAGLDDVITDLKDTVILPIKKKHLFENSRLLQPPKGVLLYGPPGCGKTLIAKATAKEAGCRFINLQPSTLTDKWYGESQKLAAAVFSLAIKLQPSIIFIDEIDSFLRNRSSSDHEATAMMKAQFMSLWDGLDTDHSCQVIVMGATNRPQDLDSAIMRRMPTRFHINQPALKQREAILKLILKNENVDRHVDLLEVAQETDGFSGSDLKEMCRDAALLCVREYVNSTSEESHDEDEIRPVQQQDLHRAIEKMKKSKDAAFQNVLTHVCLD
Sequence of UniProt Q8N4Q1 (Q8N4Q1 whole entry, looked up): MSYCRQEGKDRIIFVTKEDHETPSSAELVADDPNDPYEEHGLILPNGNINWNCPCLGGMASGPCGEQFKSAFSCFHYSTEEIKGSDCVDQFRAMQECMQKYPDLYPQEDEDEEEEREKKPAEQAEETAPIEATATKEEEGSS

Row | Target | log2 fold change (erlotinib) | log2 fold change [1] | log2 fold change [2] | log2 fold change [3] | log2 fold change [4] | log2 fold change [5] | log2 fold change [6] | log2 fold change [7] | log2 fold change [8] | log2 fold change (IRAK-1-4 Inhibitor I) | log2 fold change (ibrutinib) | log2 fold change [9] | log2 fold change (ralimetinib) | log2 fold change [10] | log2 fold change [11] | log2 fold change [12] | log2 fold change [13] | log2 fold change [14] | log2 fold change [15] | log2 fold change [16]
1 | CELF2 isoform 3 (UniProt O95319) | -0.111 | -0.041 | -0.041 | -0.004 | -0.024 | 0.007 | -0.012 | -0.053 | 0.041 | -0.029 | -0.016 | 0.062 | -0.019 | -0.015 | 0.001 | 0.025 | 0.01 | -0.413 (active) | 0.018 | 0.014
2 | CDK16 isoform 2 (UniProt Q00536) | -0.061 | 0.002 | 0.016 | 0 | -0.005 | -0.017 | 0.151 | 0.004 | -0.007 | 0.03 | 0.025 | 0.28 | 0.016 | 0.009 | -0.089 | -0.023 | -0.007 | -0.037 | -0.024 | -0.141
3 | ATAD1 (UniProt Q8NBU5) | 0.004 | 0.046 | -0.016 | 0.027 | -0.059 | -0.041 | 0.004 | -0.029 | 0.015 | 0.063 | 0 | 0.008 | 0.245 | -0.059 | 0.016 | -0.165 | -0.059 | -0.003 | -0.01 | 0.03
4 | CHAF1A (UniProt Q13111) | -0.017 | -0.089 | -0.005 | -0.004 | -0.005 | 0.009 | -0.008 | -0.025 | 0.036 | -0.011 | 0.026 | -0.017 | 0.011 | 0.018 | 0.032 | 0.049 | -0.043 | 0.001 | 0.001 | 0.012
5 | ATG7 (UniProt O95352) | 0.03 | 0.113 | 0.035 | 0.001 | 0.015 | -0.003 | -0.06 | -0.028 | 0.032 | 0.017 | 0.014 | -0.008 | 0.026 | -0.016 | -0.022 | 0.021 | 0.002 | -0.001 | 0.011 | 0.027
6 | CHCHD4 isoform 2 (UniProt Q8N4Q1) | -0.069 | -0.06 | -0.068 | -0.028 | -0.111 | -0.018 | -0.073 | -0.044 | 0.009 | 0.016 | 0.076 | -0.041 | 0.034 | -0.091 | -0.015 | 0.076 | 0.002 | 0.039 | 0 | 0.013
7 | ATM (UniProt Q13315) | 0.02 | -0.031 | -0.02 | -0.064 | -0.052 | -0.001 | 0.043 | -0.016 | -0.042 | 0.007 | 0.027 | 0.253 (active) | 0.013 | -0.021 | 0.04 | 0.002 | -0.027 | -0.014 | -0.015 | -0.013
